Test results reported in paper PMC7862700, “An all-to-all approach to the identification of sequence-specific readers for epigenetic DNA modifications on cytosine”.

Tests used:
Test in all cases: DAPPL (digital affinity profiling via proximity ligation, sequencing); 10 mM Tris-HCl pH 7.5, 50 mM NaCl, 1 mM DTT, 4% glycerol, room temperature, 30 min; GST-TFs on glutathione beads, 16-mer random dsDNA library, 0.1% formaldehyde crosslink after washing; high values mean tight binding
Conditions in all cases: protein: recombinant; tags: N-terminal GST; dsDNA, one strand shown
FLI1 = target: T1, FLI1 (Homo sapiens, UniProt Q01543 1-452)
T1 sequence: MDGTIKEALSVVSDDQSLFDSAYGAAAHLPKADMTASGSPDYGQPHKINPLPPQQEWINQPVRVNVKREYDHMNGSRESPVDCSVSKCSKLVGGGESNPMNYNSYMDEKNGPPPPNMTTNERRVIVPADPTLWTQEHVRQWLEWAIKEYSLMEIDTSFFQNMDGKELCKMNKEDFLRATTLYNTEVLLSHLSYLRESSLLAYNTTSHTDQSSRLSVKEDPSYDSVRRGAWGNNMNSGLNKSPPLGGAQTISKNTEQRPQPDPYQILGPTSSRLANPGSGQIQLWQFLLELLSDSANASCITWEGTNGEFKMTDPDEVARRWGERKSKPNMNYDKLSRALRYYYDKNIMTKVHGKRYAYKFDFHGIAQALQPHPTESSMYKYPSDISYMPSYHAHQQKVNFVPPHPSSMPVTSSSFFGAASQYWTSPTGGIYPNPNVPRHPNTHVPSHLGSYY
In short: (§1)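 Sequencing on an Illumina NextSeq500 followed washing, crosslinking with 0.1% formaldehyde, proximity ligation (BsaI/T4 ligase, 1 h, 37 °C) and PCR amplification of pools that had been incubated for 30 min at room temperature with 200 nmole of a random double-stranded 16-mer DNA library in Tris/NaCl/DTT/glycerol buffer. Each pool held DNA-barcoded human transcription factors, expressed in yeast as GST fusions and captured on glutathione beads, plus a tag-only sample. Binding signal is a hexamer's read frequency for a factor divided by its frequency in the tag-only sample.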

ELK1 = target: T2, ELK1 (Homo sapiens, UniProt P19419 1-428)
T2 sequence: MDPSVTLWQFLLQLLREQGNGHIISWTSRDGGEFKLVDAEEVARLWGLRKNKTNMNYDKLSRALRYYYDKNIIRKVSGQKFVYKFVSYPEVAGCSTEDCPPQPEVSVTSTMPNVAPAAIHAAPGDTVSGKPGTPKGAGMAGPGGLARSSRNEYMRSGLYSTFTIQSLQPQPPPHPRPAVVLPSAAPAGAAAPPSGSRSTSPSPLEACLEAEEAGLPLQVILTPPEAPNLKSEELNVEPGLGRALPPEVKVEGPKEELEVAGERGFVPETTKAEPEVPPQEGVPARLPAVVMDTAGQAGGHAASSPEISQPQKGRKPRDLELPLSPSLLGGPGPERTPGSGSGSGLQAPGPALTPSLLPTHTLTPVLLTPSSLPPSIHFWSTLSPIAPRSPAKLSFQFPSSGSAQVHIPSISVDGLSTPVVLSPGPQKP
In short: as §1

GABPA = target: T3, GABPA (Homo sapiens, UniProt Q06546 1-454)
T3 sequence: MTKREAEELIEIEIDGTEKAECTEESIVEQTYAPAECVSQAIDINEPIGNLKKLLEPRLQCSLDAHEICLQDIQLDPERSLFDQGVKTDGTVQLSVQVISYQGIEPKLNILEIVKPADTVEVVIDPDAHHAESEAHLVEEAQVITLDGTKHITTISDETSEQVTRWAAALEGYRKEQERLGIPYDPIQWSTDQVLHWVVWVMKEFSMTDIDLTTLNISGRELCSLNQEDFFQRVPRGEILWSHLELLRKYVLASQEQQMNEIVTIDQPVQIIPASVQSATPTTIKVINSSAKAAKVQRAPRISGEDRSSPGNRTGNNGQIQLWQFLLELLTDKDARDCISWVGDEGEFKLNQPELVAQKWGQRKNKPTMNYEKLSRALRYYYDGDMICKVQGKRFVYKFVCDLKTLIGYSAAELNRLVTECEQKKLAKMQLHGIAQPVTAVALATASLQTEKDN
In short: as §1

ERG = target: T4, ERG (Homo sapiens, UniProt P11308 1-479)
T4 sequence: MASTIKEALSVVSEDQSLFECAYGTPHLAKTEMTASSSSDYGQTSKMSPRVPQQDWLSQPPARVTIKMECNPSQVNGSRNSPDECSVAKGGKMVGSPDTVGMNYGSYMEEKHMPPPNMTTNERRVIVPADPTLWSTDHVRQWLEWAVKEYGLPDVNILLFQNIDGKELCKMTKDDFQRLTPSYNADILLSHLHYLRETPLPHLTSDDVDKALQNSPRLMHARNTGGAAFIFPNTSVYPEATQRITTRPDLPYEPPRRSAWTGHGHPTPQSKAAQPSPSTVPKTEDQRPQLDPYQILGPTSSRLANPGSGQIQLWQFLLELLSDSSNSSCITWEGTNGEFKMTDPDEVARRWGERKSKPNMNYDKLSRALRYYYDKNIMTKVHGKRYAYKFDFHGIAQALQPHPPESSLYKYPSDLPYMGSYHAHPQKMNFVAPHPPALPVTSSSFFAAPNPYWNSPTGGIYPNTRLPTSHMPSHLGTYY
In short: as §1

ELF1 = ELF1 (Homo sapiens, UniProt P32519 1-619)
In short: as §1

EHF = target: T5, EHF (Homo sapiens, UniProt Q9NZC4 1-300)
T5 sequence: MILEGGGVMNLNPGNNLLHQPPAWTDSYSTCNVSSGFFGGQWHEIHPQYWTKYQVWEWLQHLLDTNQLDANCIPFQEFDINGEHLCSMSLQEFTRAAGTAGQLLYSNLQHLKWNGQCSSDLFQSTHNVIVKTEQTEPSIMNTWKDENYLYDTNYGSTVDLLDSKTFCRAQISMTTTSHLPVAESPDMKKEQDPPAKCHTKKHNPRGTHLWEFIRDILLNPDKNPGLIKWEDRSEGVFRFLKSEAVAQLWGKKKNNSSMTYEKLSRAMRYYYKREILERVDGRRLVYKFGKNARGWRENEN
In short: as §1

SPI1 = SPI1 (Homo sapiens, UniProt P17947 1-270)
In short: as §1

SPIB = SPIB (Homo sapiens, UniProt Q01892 1-262)
In short: as §1

ELK3 = target: T6, ELK3 (Homo sapiens, UniProt P41970 1-407)
T6 sequence: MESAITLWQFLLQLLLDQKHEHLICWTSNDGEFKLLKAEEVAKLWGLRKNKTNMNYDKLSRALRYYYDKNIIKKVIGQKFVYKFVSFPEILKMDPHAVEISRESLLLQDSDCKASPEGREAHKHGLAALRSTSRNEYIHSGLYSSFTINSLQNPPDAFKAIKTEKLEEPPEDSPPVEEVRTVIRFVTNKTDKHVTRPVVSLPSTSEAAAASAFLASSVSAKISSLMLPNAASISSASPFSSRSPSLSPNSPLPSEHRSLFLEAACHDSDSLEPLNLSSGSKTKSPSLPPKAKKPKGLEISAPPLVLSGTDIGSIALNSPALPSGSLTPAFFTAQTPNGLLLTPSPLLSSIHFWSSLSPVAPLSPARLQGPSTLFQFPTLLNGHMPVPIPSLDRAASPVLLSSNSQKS
In short: as §1

Chain of ELF1 (P32519 whole entry): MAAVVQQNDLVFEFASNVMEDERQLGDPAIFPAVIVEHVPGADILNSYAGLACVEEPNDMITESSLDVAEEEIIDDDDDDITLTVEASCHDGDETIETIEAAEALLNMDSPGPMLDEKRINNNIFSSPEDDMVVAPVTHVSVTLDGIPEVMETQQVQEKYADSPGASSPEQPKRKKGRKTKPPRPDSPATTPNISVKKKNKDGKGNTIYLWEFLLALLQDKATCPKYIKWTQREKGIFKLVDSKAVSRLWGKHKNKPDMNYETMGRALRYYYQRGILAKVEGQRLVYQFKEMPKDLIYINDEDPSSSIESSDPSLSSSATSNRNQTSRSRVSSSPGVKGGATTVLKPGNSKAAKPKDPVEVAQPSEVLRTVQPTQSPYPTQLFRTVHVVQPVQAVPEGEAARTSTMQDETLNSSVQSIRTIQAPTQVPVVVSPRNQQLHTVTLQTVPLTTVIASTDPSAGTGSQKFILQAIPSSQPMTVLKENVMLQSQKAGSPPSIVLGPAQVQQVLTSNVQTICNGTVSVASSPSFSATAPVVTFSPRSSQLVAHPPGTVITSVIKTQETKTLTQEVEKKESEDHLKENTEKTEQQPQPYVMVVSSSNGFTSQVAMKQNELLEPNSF
Chain of SPIB (Q01892 whole entry): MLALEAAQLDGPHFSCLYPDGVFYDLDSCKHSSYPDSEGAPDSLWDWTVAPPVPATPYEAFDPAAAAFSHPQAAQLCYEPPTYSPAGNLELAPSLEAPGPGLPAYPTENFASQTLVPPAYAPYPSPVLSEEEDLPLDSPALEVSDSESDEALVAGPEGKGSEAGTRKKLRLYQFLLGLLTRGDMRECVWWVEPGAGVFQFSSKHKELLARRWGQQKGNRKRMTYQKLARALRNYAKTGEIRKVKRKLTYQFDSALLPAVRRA

| Sequence | binding signal (FLI1) | binding signal (ELK1) | binding signal (GABPA) | binding signal (ERG) | binding signal (ELF1) | binding signal (EHF) | binding signal (SPI1) | binding signal (SPIB) | binding signal (ELK3) |
| --- | --- | --- | --- | --- | --- | --- | --- | --- | --- |
| GTCCCG | 1.29 fold enrichment (6-mer frequency, TF over GST control) | 1.2 fold enrichment (6-mer frequency, TF over GST control) | 1.21 fold enrichment (6-mer frequency, TF over GST control) | 1.22 fold enrichment (6-mer frequency, TF over GST control) | 1.24 fold enrichment (6-mer frequency, TF over GST control) | 1.2 fold enrichment (6-mer frequency, TF over GST control) | 1.21 fold enrichment (6-mer frequency, TF over GST control) | 1.32 fold enrichment (6-mer frequency, TF over GST control) | 1.26 fold enrichment (6-mer frequency, TF over GST control) |
| GGATTT | 1.33 fold enrichment (6-mer frequency, TF over GST control) | 1.25 fold enrichment (6-mer frequency, TF over GST control) | 1.26 fold enrichment (6-mer frequency, TF over GST control) | 1.34 fold enrichment (6-mer frequency, TF over GST control) | 1.23 fold enrichment (6-mer frequency, TF over GST control) | 1.24 fold enrichment (6-mer frequency, TF over GST control) | 1.22 fold enrichment (6-mer frequency, TF over GST control) | 1.29 fold enrichment (6-mer frequency, TF over GST control) | 1.48 fold enrichment (6-mer frequency, TF over GST control) |
| CAAGCA | 1.1 fold enrichment (6-mer frequency, TF over GST control) | 1.1 fold enrichment (6-mer frequency, TF over GST control) | 1.14 fold enrichment (6-mer frequency, TF over GST control) | 1.07 fold enrichment (6-mer frequency, TF over GST control) | 1.18 fold enrichment (6-mer frequency, TF over GST control) | 1.02 fold enrichment (6-mer frequency, TF over GST control) | 1.07 fold enrichment (6-mer frequency, TF over GST control) | 1.06 fold enrichment (6-mer frequency, TF over GST control) | 1.1 fold enrichment (6-mer frequency, TF over GST control) |
| TAGCAA | 1.15 fold enrichment (6-mer frequency, TF over GST control) | 1.21 fold enrichment (6-mer frequency, TF over GST control) | 1.21 fold enrichment (6-mer frequency, TF over GST control) | 1.17 fold enrichment (6-mer frequency, TF over GST control) | 1.23 fold enrichment (6-mer frequency, TF over GST control) | 1.23 fold enrichment (6-mer frequency, TF over GST control) | 1.21 fold enrichment (6-mer frequency, TF over GST control) | 1.34 fold enrichment (6-mer frequency, TF over GST control) | 1.24 fold enrichment (6-mer frequency, TF over GST control) |
| ACTTAC | 1.14 fold enrichment (6-mer frequency, TF over GST control) | 1.17 fold enrichment (6-mer frequency, TF over GST control) | 1.2 fold enrichment (6-mer frequency, TF over GST control) | 1.1 fold enrichment (6-mer frequency, TF over GST control) | 1.18 fold enrichment (6-mer frequency, TF over GST control) | 1.28 fold enrichment (6-mer frequency, TF over GST control) | 1.27 fold enrichment (6-mer frequency, TF over GST control) | 1.1 fold enrichment (6-mer frequency, TF over GST control) | 1.12 fold enrichment (6-mer frequency, TF over GST control) |
| TAGGGT | 1.04 fold enrichment (6-mer frequency, TF over GST control) | 1.03 fold enrichment (6-mer frequency, TF over GST control) | 1.11 fold enrichment (6-mer frequency, TF over GST control) | 1.03 fold enrichment (6-mer frequency, TF over GST control) | 1.16 fold enrichment (6-mer frequency, TF over GST control) | 1.09 fold enrichment (6-mer frequency, TF over GST control) | 1.13 fold enrichment (6-mer frequency, TF over GST control) | 1.1 fold enrichment (6-mer frequency, TF over GST control) | 1.04 fold enrichment (6-mer frequency, TF over GST control) |
| AAGAAC | 1.13 fold enrichment (6-mer frequency, TF over GST control) | 1.18 fold enrichment (6-mer frequency, TF over GST control) | 1.15 fold enrichment (6-mer frequency, TF over GST control) | 1.22 fold enrichment (6-mer frequency, TF over GST control) | 1.17 fold enrichment (6-mer frequency, TF over GST control) | 1.24 fold enrichment (6-mer frequency, TF over GST control) | 1.14 fold enrichment (6-mer frequency, TF over GST control) | 1.05 fold enrichment (6-mer frequency, TF over GST control) | 1.24 fold enrichment (6-mer frequency, TF over GST control) |
| GATGTC | 1.25 fold enrichment (6-mer frequency, TF over GST control) | 1.37 fold enrichment (6-mer frequency, TF over GST control) | 1.24 fold enrichment (6-mer frequency, TF over GST control) | 1.41 fold enrichment (6-mer frequency, TF over GST control) | 1.22 fold enrichment (6-mer frequency, TF over GST control) | 1.31 fold enrichment (6-mer frequency, TF over GST control) | 1.23 fold enrichment (6-mer frequency, TF over GST control) | 1.37 fold enrichment (6-mer frequency, TF over GST control) | 1.19 fold enrichment (6-mer frequency, TF over GST control) |
